In PubChem BioAssay (Tox21) one finds Potency data, which are given here for 40 compounds.

Values joined by “and” are separate entries in the source; they are usually repeats but may differ in a detail not shown here. Equal values may be shown once. Inconclusive results are not listed. Active and inactive are the calls of the source. Calls come from the whole dose curve.
Potency is the fitted concentration of half-maximal effect.

The experiment is described as follows: qHTS assay to identify small molecule antagonists of the sonic hedgehog signaling (Shh) pathway (AID 1259369). Note: nearly all actives have a fitted effect of over 45% in size. As to conditions: NIH/3T3 Gli1-Luc reporter, Shh antagonist, luminescence 24 h; series mostly up to 92.4 µM. From the text: U.S. Tox21 Program National Center for Advancing Translational Sciences [NCATS] NIH Chemical Genomics Center [NCGC] U.S. Environmental Protection Agency [EPA] National Institutes of Environmental Health Sciences [NIEHS] National Toxicology Program [NTP] U.S. Food and Drug Administration [FDA] Tox21 Assay Overview: The sonic hedgehog (Shh) pathway is essential for normal embryonic development. Dysregulation of the Shh pathway can cause severe developmental defects in organs. Therefore chemicals that interfere with the pathway are potential developmental toxicants. A cell line designated 3T3Gli1-Luc (DMB/OARSA/CFSAN/FDA, Laurel, MD), a NIH/3T3 derived clone containing stably integrated Gli1-Luc reporter is used to detect chemical interference of the Shh pathway, by changes in the expression of the firefly Luc gene under the control of the Gli1 transcriptional response element. This cell line was used to screen Tox21 libraries for identifying and prioritizing the potential developmental toxicants that interfere Shh pathway. Conditioned medium-stimulated mode was used to screen for chemicals inhibiting Shh signaling.
Tox21 Assay Protocol Summary: 3T3 Gli1-Luc cells were dispensed at 2,000 per well in 5uL of culture medium into white solid bottom 1536-well plates (Greiner Bio-One, Monroe, NC) using a Multidrop Combi (Thermo Scientific, Waltham, MA) dispenser. The assay plates were incubated at 37 C and 5% CO2 for 4hr, and then 23nL of compounds dissolved in DMSO and positive control were transferred using a Pintool station (Wako, San Diego, CA). The compound transfer was followed by the addition of 1ul conditioned medium or assay buffer using two separate tips of Flying Reagent Dispenser (FRD, Aurora Discovery, San Diego, CA). The assay plates were incubated at 37C and 5% CO2 for 24hr. For luciferase read, 4uL of Amplite Luciferase reporter gene assay reagent (AAT Bioquest, Inc. Sunnyvale, CA) was added to each well of the assay plates using FRD and incubated at room temperature for 30min. The luminescence signal was measured using a ViewLux plate reader (Perkin Elmer, Shelton, CT).
(In qHTS, concentration-response curves come from the screen itself.)
Regarding `CN(C)[C@@H]1C(=O)C(C(N)=O)=C(O)[C@@]2(O)C(=O)C3=C(O)c4c(O)ccc(Cl)c4[C@@H](O)[C@H]3C[C@@H]12`, the Potency entry was “inactive”.

On to `NC(=NCCCCCCN=C(N)/N=C(\N)Nc1ccc(Cl)cc1)/N=C(\N)Nc1ccc(Cl)cc1`, for which the Potency was 21.5 µM (active) and 27.2 µM (active) and 19.2 µM (active). In the case of `CCCCCCCC[P+](CCCCCCCC)(CCCCCCCC)CCCCCCCC`, the Potency was 0.483 µM (active). To `Cc1cc(N)c(S(=O)(=O)O)cc1Cl` belongs “inactive”; to `CN(C)C(=O)C1(N2CCCCC2)CCN(CC[C@@]2(c3ccc(Cl)c(Cl)c3)CN(C(=O)c3ccccc3)CCO2)CC1`, 18.1 µM (active). To `CCc1cc(Cc2cc(CC)c(N)c(CC)c2)cc(CC)c1N` belongs 30.6 µM (active); to `Cc1cc(O)c2ccccc2c1O`, 13.3 µM (active); to `[O-][n+]1ccccc1SSc1cccc[n+]1[O-]`, 0.164 µM (active).

Take `CC(C)n1nc(-c2cc3cc(O)ccc3[nH]2)c2c(N)ncnc21`: the Potency was 1.5 µM (active). In the case of `O=C(OC[C@H]1O[C@@H](OC(=O)c2cc(O)c(O)c(OC(=O)c3cc(O)c(O)c(O)c3)c2)[C@H](OC(=O)c2cc(O)c(O)c(OC(=O)c3cc(O)c(O)c(O)c3)c2)[C@@H](OC(=O)c2cc(O)c(O)c(OC(=O)c3cc(O)c(O)c(O)c3)c2)[C@@H]1OC(=O)c1cc(O)c(O)c(OC(=O)c2cc(O)c(O)c(O)c2)c1)c1cc(O)c(O)c(OC(=O)c2cc(O)c(O)c(O)c2)c1` it was 5.22 µM (active); in that of `CC[C@H]1O[C@]2(CC[C@@H]1C)C[C@@H]1C[C@@H](C/C=C(\C)C[C@@H](C)/C=C/C=C3\CO[C@@H]4[C@H](O)C(C)=C[C@@H](C(=O)O1)[C@]34O)O2`, “inactive”; in that of `CCCCCCCCCCCCCCCC[N+](C)(C)CCN(Cc1ccc(OC)cc1)c1ncccn1`, 2.66 µM (active). `CCCCCOC(=O)CCCC`: the Potency entry was “inactive”. Consider `CCCCCCCCCCCCCCCCCC[N+](C)(C)C`, for which the Potency was 0.274 µM (active). On to `Fc1ccc([C@@H]2CCNC[C@H]2COc2ccc3c(c2)OCO3)cc1`, for which the Potency result is “inactive”. To `NC(=O)NS(=O)(=O)c1ccc(N)cc1` belongs “inactive”; to `Cc1[nH]cnc1C[C@H]1CCc2c(C)c3ccccc3n2C1=O`, 18.9 µM (active); to `COc1cccc(N)c1`, “inactive”. To `CCCCCCCCCOC(=O)c1ccc(O)cc1` belongs “inactive”. In the case of `C[n+]1ccn(Cc2ccccc2)c1` it was “inactive”; in that of `[Cl][Bi]([Cl])([c]1ccccc1)([c]1ccccc1)[c]1ccccc1`, 0.0242 µM (active). On to `CCN(CC)CCNC(=O)c1c(C)[nH]c(/C=C2\C(=O)Nc3ccc(F)cc32)c1C`, for which the Potency is 3.35 µM (active).

As for `CNC(=O)c1ccccc1`, the Potency entry was “inactive”. With `O=C(Nc1cccc(Cl)c1)OCC#CCCl`, the Potency is 5.45 µM (active). To `CC(C)CCCCCCCCCCCCCCC(=O)O` belongs “inactive”; to `CCCCCCCC/C=C/CCCCCCCC1=NCCN1CCO`, 54.5 µM (active).

Consider `Cc1[nH]nc2c1N=C(c1ccccc1Cl)c1cc([N+](=O)[O-])ccc1N2`, for which the Potency is 1.72 µM (active).

Consider `CCCC(c1cc(C(C)(C)C)c(O)cc1C)c1cc(C(C)(C)C)c(O)cc1C`, for which the Potency was 13.9 µM (active). In the case of `Cc1onc(-c2ccccc2Cl)c1C(=O)N[C@@H]1C(=O)N2[C@@H]1SC(C)(C)[C@@H]2C(=O)O` it was “inactive”; in that of `S=c1[nH]c2ccccc2s1`, 21.7 µM (active); in that of `CCOC(=O)/C=C(C)/C=C/C=C(C)/C=C/c1c(C)cc(OC)c(C)c1C`, “inactive”. To `CCCCCCCCS(=O)C(C)Cc1ccc2c(c1)OCO2` (stereo not given) belongs 31.2 µM (active). To `Clc1ccc2n[nH]nc2c1` belongs “inactive”; to `COc1cc(/C=C/C(=O)O[C@H]2CC[C@]34C[C@]35CC[C@]3(C)[C@@H]([C@H](C)CCC=C(C)C)CC[C@@]3(C)[C@@H]5CC[C@H]4C2(C)C)ccc1O`, “inactive”; to `COC(=O)C1=C(C)NC(C)=C(C(=O)OCCc2ccc(N3CCN(C(c4ccccc4)c4ccccc4)CC3)cc2)C1c1cccc([N+](=O)[O-])c1` (stereo not given), “inactive”.

For the compound `CCC(Cl)C(Cl)C(Cl)CC(Cl)C(Cl)C(C)Cl` (stereo not given), the Potency entry was “inactive”. In the case of `COc1ccc(CN2CCN(C(c3ccc(F)cc3)c3ccc(F)cc3)CC2)c(OC)c1OC` it was 29.8 µM (active); in that of `CSc1ccc(/C=C2/C(C)=C(CC(=O)O)c3cc(F)ccc32)cc1`, “inactive”. For the compound `Cc1cc(CCN2CCN(c3nsc4ccccc34)CC2)cc2c1NC(=O)CC2(C)C`, the Potency was 1.37 µM (active). In the case of `COC(=O)c1cc(Cl)ccc1OC` it was “inactive”.
